# PubChem BioAssay
# Activity calls are given as the source filed them.
# What was measured:
# [1] = E. coli DRC41 culture turbidity changes, primary screen, E. coli filamentation inducer project, strain DRC41, OD650, 48 h (AID 1152);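 further: E. coli MC1000 strain DRC41 lacking acrAB efflux pump and sulA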; details: E. coli DRC41 (acrAB sulA), higher = more signal, called active from +8 up or from −8 down
# [2] = small-molecule binders of probe aLefty1, primary screen, biochemical, small-molecule microarray, 635/667 nm fluorescence (AID 1153); details: higher = more signal;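 further: score merges spot fluorescence with signal-to-noise ratio from the scanned slide images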
# [3] = PSAC antagonists in infected red cells, primary screen, cell-based, P. falciparum Indochina, OD700, 1 h (AID 1154); details: P. falciparum Indochina infected RBC osmotic lysis, higher = more signal, called active from +8 up or from −8 down
# [4] = PSAC antagonists in infected red cells, primary screen, cell-based, P. falciparum Indochina, OD700, 2 h (AID 1155);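 further: lysis reports solute entry through the parasite surface anion channel PSAC; channel blockers reduce lysis of infected cells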; details: P. falciparum Indochina infected erythrocytes, osmotic lysis OD700; higher = more signal, called active from +8 up or from −8 down
# [5] = osmotic lysis modulators in infected erythrocytes, primary screen, PSAC antagonist project, cell-based, P. falciparum Indochina, OD700, 3 h (AID 1156); details: higher = more signal, called active from +8 up or from −8 down
# [6] = PSAC antagonists in infected red cells, primary screen, cell-based, P. falciparum Indochina, OD700, 18 h (AID 1157); details: P. falciparum Indochina infected erythrocytes, osmotic lysis OD700, 18 h; higher = more signal, called active from +8 up or from −8 down
# [7] = modulators of S6 phosphorylation in cells, primary screen, cell-based, A549, cytoblot, luminescence, serum-stimulated (AID 1158); details: A549 phospho-S6 cytoblot, 5 h, higher = more signal;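 further: serum-stimulated A549 lung adenocarcinoma cells; signal is phosphorylated S6 detected by cytoblot immunostaining with HRP secondary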
# [8] = biological target: NADPH oxidase 2 (Homo sapiens) (UniProt P04839); assay: NOX2-dependent H2O2 signal modulators, primary screen, NOX inhibitor project, cell-based, HEK293-NOX2, PMA-stimulated, Amplex Red fluorescence (AID 1159); details: 45 min, higher = more signal, called active from +8 up or from −8 down; further: test concentration not given here
# [9] = biological target: NADPH oxidase 4 (Homo sapiens) (UniProt Q9NPH5); assay: NOX4-dependent H2O2 signal modulators, primary screen, NOX inhibitor project, cell-based, HEK293-NOX4, tetracycline-induced, Amplex Red fluorescence (AID 1160); details: 45 min, higher = more signal, called active from +8 up or from −8 down
# [10] = biological target: NADPH oxidase 5 (Homo sapiens) (UniProt Q96PH1); assay: NOX5-dependent H2O2 signal modulators, primary screen, NOX inhibitor project, cell-based, HEK293-NOX5, Amplex Red fluorescence (AID 1161); details: HEK293-NOX5, ionomycin, 45 min, higher = more signal
# [11] = A549 cell viability effects, profiling panel, calcein-AM fluorescence, 48 h, basal (AID 1162); details: higher = more signal; further: test concentration not given here
# [12] = adipocyte viability effects, profiling panel, cell-based, 3T3-L1 adipocytes, calcein-AM fluorescence, 48 h, basal (AID 1163); details: 3T3-L1 adipocytes viability, higher = more signal; further: test concentration not given here
# [13] = HepG2 cell viability effects, profiling panel, calcein-AM fluorescence, 48 h, basal (AID 1164); details: higher = more signal; further: test concentration not given here
# [14] = MM1S cell viability effects, profiling panel, calcein-AM fluorescence, 48 h, basal (AID 1165); details: higher = more signal;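 further: viability of MM1S multiple myeloma cells under basal unstimulated conditions; test concentration not given here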
# [15] = basal RPMI8226 viability, no added stimulus, profiling panel, cell-based, calcein-AM fluorescence, 48 h, PK04 Diversity Set (AID 1166); details: RPMI8226 myeloma viability, higher = more signal;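 further: cells grown under basal conditions without added stimulus; test concentration not given here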
# [16] = basal HepG2 mitochondrial membrane potential changes, profiling panel, cell-based, JC-1 fluorescence, 24 h, 100 nL compound (AID 1167); details: higher = more signal; further: test concentration not given here
# [17] = basal 3T3-L1 adipocyte mitochondrial potential changes, profiling panel, cell-based, JC-1 fluorescence, 3T3-L1 adipocytes, 24 h, 100 nL compound (AID 1168); details: JC-1 mitochondrial fluorescence, higher = more signal, called active from +8 up or from −8 down; further: test concentration not given here
# [18] = basal RPMI8226 mitochondrial membrane potential changes, profiling panel, cell-based, JC-1 fluorescence, 24 h, 100 nL compound (AID 1169); details: RPMI8226 myeloma, JC-1 mitochondrial potential fluorescence, higher = more signal; further: test concentration not given here
# [19] = basal MM1S mitochondrial membrane potential changes, profiling panel, cell-based, JC-1 fluorescence, 24 h, 100 nL compound (AID 1170); details: higher = more signal; further: test concentration not given here
# [20] = A549 lung cancer cell viability effects, profiling panel, resazurin fluorescence, 24 h, PK04 Diversity Set (AID 1171); details: higher = more signal, called active from +8 up or from −8 down; further: test concentration not given here
# NADPH oxidase 5 (Homo sapiens), sequence (Q96PH1 whole entry, looked up): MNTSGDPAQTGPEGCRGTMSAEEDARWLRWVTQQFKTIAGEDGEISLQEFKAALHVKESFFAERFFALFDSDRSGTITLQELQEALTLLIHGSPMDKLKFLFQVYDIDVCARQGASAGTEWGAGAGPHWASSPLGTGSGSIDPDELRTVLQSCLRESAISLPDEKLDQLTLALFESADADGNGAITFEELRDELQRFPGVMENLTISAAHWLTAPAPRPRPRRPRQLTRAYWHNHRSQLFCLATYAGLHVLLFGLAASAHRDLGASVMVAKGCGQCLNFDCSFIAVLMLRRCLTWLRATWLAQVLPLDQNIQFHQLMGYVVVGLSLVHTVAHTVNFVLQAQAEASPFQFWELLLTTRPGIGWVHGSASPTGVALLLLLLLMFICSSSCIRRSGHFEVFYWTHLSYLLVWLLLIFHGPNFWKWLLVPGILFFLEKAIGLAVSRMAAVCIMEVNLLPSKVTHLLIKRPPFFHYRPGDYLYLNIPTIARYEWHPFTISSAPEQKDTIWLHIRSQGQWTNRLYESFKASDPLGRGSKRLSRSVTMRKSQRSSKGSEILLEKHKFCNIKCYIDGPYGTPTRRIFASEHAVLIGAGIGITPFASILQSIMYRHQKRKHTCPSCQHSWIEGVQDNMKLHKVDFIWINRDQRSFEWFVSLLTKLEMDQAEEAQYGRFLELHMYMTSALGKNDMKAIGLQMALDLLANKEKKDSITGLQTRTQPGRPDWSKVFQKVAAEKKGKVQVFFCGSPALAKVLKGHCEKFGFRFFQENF
# NADPH oxidase 2 (Homo sapiens), sequence (P04839 whole entry, looked up): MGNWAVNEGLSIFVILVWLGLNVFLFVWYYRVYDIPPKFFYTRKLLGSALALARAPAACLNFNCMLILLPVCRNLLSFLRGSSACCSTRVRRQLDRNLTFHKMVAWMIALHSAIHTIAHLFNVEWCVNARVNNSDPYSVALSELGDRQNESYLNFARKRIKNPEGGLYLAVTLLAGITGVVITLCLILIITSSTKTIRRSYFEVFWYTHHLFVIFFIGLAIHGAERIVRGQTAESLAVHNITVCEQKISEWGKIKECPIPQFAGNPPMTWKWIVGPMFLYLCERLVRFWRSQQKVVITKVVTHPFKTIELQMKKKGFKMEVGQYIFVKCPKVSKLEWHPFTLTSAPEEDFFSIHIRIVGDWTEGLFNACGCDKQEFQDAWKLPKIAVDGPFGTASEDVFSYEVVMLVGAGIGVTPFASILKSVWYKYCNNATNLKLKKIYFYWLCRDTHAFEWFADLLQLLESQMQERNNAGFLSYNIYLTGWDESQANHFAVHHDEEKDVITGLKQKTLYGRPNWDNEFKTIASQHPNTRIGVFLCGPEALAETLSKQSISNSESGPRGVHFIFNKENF
# NADPH oxidase 4 (Homo sapiens), sequence (Q9NPH5 whole entry, looked up): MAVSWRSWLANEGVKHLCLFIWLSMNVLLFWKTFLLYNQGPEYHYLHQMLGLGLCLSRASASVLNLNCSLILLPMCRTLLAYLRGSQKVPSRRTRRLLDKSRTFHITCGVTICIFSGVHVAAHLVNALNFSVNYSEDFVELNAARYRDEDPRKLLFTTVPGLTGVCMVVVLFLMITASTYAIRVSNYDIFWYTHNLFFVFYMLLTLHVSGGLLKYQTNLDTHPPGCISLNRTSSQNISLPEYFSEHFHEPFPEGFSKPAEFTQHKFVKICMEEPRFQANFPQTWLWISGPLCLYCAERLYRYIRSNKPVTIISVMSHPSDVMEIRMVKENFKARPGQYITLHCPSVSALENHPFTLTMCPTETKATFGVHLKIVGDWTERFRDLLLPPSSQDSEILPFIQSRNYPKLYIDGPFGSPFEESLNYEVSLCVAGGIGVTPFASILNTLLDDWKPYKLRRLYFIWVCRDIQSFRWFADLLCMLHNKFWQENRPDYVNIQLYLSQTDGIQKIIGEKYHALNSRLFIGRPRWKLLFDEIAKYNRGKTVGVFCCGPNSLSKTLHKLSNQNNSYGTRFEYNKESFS
Compound,z-score [1],composite z-score [2],z-score [3],z-score [4],z-score [5],z-score [6],z-score [7],z-score [8],z-score [9],z-score [10],z-score [11],z-score [12],z-score [13],z-score [14],z-score [15],z-score [16],z-score [17],z-score [18],z-score [19],z-score [20]
CN1C2C=C(CCCO)C(C3C(=O)N(C(N)=O)C(=O)C32)C1C1CC1 (stereo not given),-0.625 (inactive),-0.188,-0.234 (inactive),-0.0718 (inactive),-0.624 (inactive),-0.0366 (inactive),-0.896,0.191 (inactive),-0.07 (inactive),0.257,0.0701,-0.0683,0.592,0.0641,-0.952,-0.486,0.0295 (inactive),0.192,0.238,-0.513 (inactive)
CCCC#C[Si](O[C@H](CC)c1cn([C@H](C)c2ccccc2)nn1)(C(C)C)C(C)C,2.53 (inactive),0.28,1.01 (inactive),1.05 (inactive),-0.302 (inactive),0.357 (inactive),0.364,0.177 (inactive),0.00728 (inactive),0.7,1.18,-0.374,0.9,-1.32,-1.74,0.621,0.698 (inactive),-0.0539,-0.0359,0.61 (inactive)
CC(C)[Si](C#C[Si](C(C)C)(C(C)C)C(C)C)(O[C@H](c1ccccc1)c1cn(Cc2ccccc2)nn1)C(C)C,1.25 (inactive),0.0997,0.62 (inactive),0.267 (inactive),-0.351 (inactive),0.136 (inactive),-0.25,-0.734 (inactive),-1.17 (inactive),-0.932,-0.491,-0.224,0.732,1.01,0.798,1.63,-0.703 (inactive),0.294,-0.888,1.77 (inactive)
COc1ccc([Si](C)(C)[C@@H]2[C@@H](CCO)O[C@]3(C(=O)N(Cc4ccccc4)c4ccc(NC(=O)[C@H](C)O)cc43)[C@H]2C)cc1,0.573 (inactive),0.621,12.8 (active),2.77 (inactive),-0.919 (inactive),1.92 (inactive),0.402,0.77 (inactive),0.452 (inactive),1.8,-2.21,0.641,-4.61,-2.62,-4.3,-2.7,-0.241 (inactive),-0.972,-2.15,-3.3 (inactive)
CCOC(=O)C[C@H]1[C@H](OC(=O)Cc2ccc3c(c2)OCO3)[C@@H](NC(=O)c2ccc3ccccc3n2)c2cc(OCCCO)ccc2N1C(=O)c1ccc2ccccc2n1,3.01 (inactive),0.103,15.8 (active),2.25 (inactive),-1.37 (inactive),-0.0077 (inactive),1.3,0.11 (inactive),0.204 (inactive),-2.65,5.35,1.03,1.83,-1.01,0.121,2.81,0.413 (inactive),0.362,0.981,-0.387 (inactive)
O=C(O)[C@@H]1[C@@H]2C(=O)N(c3ccccc3)C(=O)[C@@H]2C[C@@H]1Sc1ccccc1,-1.52 (inactive),-0.0573,0.919 (inactive),0.544 (inactive),0.0175 (inactive),0.631 (inactive),-0.381,0.312 (inactive),-0.541 (inactive),-0.295,-0.653,-0.832,-1.32,-0.939,-0.616,-0.829,-0.867 (inactive),0.718,-0.773,0.0964 (inactive)
COCCOC(=O)N1C(=O)[C@@]2(c3cc(C#CC4(O)CCCCCC4)ccc31)[C@H](C(=O)N1CCc3cc(OC)c(OC)cc3C1)[C@H]1C(=O)O[C@H](c3ccccc3)[C@H](c3ccccc3)N1[C@@H]2c1ccc(OCCO)cc1,-0.073 (inactive),-0.469,7.39 (inactive),2.64 (inactive),1.41 (inactive),1.64 (inactive),0.272,1.6 (inactive),0.614 (inactive),1.74,-0.111,0.172,-0.653,-1.83,-0.468,-0.32,0.354 (inactive),-0.542,-1.39,-0.317 (inactive)
CCOC(=O)C1=C[C@@H](C(C)C)N(S(=O)(=O)c2ccc(C)cc2)[C@H]1c1ccc(C(F)(F)F)cc1,-1.58 (inactive),0.2,0.172 (inactive),0.279 (inactive),-0.422 (inactive),0.0209 (inactive),-0.696,-0.116 (inactive),0.024 (inactive),0.599,-0.731,-0.448,-1.53,-2.91,-1.65,3.7,-0.216 (inactive),-0.208,-0.446,0.793 (inactive)
[N-]=[N+]=Nc1ccccc1[C@@H]1OC(c2ccc(OCCCO)cc2)=N[C@]1(Cc1ccccc1)C(=O)N1CCCCC1,0.227 (inactive),0.282,32.6 (active),32.7 (active),3.01 (inactive),4 (inactive),0.328,-1.43 (inactive),-0.743 (inactive),-1.77,-0.523,-0.0528,-0.822,-2.91,-4.32,0.408,1.87 (inactive),-1.17,-2.19,-1.61 (inactive)
